Assay [1] addresses Pyruvate kinase PKM (Homo sapiens) (UniProt P14618). In words: qHTS Assay for Activators of Human Muscle Pyruvate Kinase (AID 954; active means well fitted curve in the direction sought with a large enough effect, not every such curve was filed as active). The method in brief:
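Purified human PKM2 (0.1 nM) with 0.5 mM PEP (Km) and 0.1 mM ADP in 50 mM imidazole pH 7.2, KCl, MgCl2, 1 h at room temperature; ATP formed read by coupled luciferase luminescence. Normalized to no-enzyme/110 uM thiadiazolimine inhibition; 0.3 nM enzyme column for activation.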
(Quantitative high-throughput screening tests each substance at several concentrations.)

The target in assay [2] is Guanine nucleotide-binding protein G(i) subunit alpha-1 (Homo sapiens) (UniProt P63096). In words: qHTS Assay for Inhibitors of RGS12 GoLoco Motif Activity (Green Fluorophore) (AID 879).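 Further: negative values mean loss of peptide binding seen as reduced polarization.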 The gist of the method:
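Fluorescence polarization assay: 50 nM Gαi1 with 10 nM FITC-labeled RGS12 GoLoco peptide in 10 mM Tris pH 7.5, 150 mM NaCl, 0.1 mM GDP, 0.05% NP40, 10 min at room temperature with compound.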

Assay [3] can be described thus: S16 Schwann cell viability assay (CellTiter-Glo assay) (AID 624031). Further: nearly all actives have a fitted effect of over 70% in size. The gist of the method:
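Native S16 rat Schwann cells, 500-750 cells/well in DMEM with 10% FBS, dosed with compound after overnight culture and incubated 24h at 37 degree Celsius/5% CO2. Viability by CellTiter-Glo luminescence; % activity normalized to no-cell wells and DMSO-treated cells.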
For orientation: ATP-based viability assays read luminescence as a measure of living cells.

For a further assay, the system named is CP191. In words: qHTS profiling for inhibitors of Plasmodium falciparum proliferation (AID 504749). Further: nearly all actives have a fitted effect of over 60% in size. Further: potency means the concentration at half of the fitted maximal effect. The following applies: P. falciparum in erythrocytes, SYBR Green DNA, 72 h; series mostly up to 12.8 µM. The gist of the method: (§1)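 Readout was DNA-dye fluorescence from lysed cultures, ex 485/em 535 nm. Parasitized red cells had grown 72 h with compound; data scaled between 0.29 uM artemisinin and DMSO wells and corrected using vehicle-only plates.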

The next assay has as its system CP201. The description is as above. The following applies: P. falciparum in erythrocytes, SYBR Green DNA, 72 h; series mostly up to 12.8 µM. The method in brief:
as §1

For the next assay, the system named is CP247. The assay is described as above. The following applies: P. falciparum in erythrocytes, SYBR Green DNA, 72 h; series mostly up to 12.8 µM. The gist of the method:
as §1

A further assay concerns CP250. The description is as above. The note with it: P. falciparum in erythrocytes, SYBR Green DNA, 72 h; series mostly up to 12.8 µM. The method in brief: as §1
The test system of another assay is CP262. Described as above. The note with it: P. falciparum in erythrocytes, SYBR Green DNA, 72 h; series mostly up to 12.8 µM. The method in brief: as §1
For the next assay, the system named is CP329. The assay is described as above. The following applies: P. falciparum in erythrocytes, SYBR Green DNA, 72 h; series mostly up to 12.8 µM. The method in brief: as §1
The subject of a further assay is Dd2. Described as above. The following applies: P. falciparum in erythrocytes, SYBR Green DNA, 72 h; series mostly up to 12.8 µM. The method in brief: as §1
The next assay relates to JCK. The description is as above. The note with it: P. falciparum in erythrocytes, SYBR Green DNA, 72 h; series mostly up to 12.8 µM. The gist of the method: as §1
The test system of another assay is N140. The description is as above. The following applies: P. falciparum in erythrocytes, SYBR Green DNA, 72 h; series mostly up to 12.8 µM. The method in brief: as §1
The test system of a further assay is PC15. Described as above. The note with it: P. falciparum in erythrocytes, SYBR Green DNA, 72 h; series mostly up to 12.8 µM. The method in brief: as §1
The subject of another assay is PC49. The assay is described as above. The note with it: P. falciparum in erythrocytes, SYBR Green DNA, 72 h; series mostly up to 12.8 µM. The gist of the method:
as §1

The subject of another assay is ATS189. The description is as above. The note with it: P. falciparum in erythrocytes, SYBR Green DNA, 72 h; series mostly up to 12.8 µM. The method in brief:
as §1

A further assay relates to CP185. The assay is described as above. The note with it: P. falciparum in erythrocytes, SYBR Green DNA, 72 h; series mostly up to 12.8 µM. The gist of the method:
as §1

Another assay relates to CP256. Described as above. The following applies: P. falciparum in erythrocytes, SYBR Green DNA, 72 h; series mostly up to 12.8 µM. The gist of the method:
as §1

The test system of a further assay is CP325. Described as above. The following applies: P. falciparum in erythrocytes, SYBR Green DNA, 72 h; series mostly up to 12.8 µM. The method in brief: as §1
A further assay deals with SC27B. The assay is described as above. The following applies: P. falciparum in erythrocytes, SYBR Green DNA, 72 h; series mostly up to 12.8 µM. The gist of the method: as §1
The subject of another assay is TAB113. Described as above. The note with it: P. falciparum in erythrocytes, SYBR Green DNA, 72 h; series mostly up to 12.8 µM. The gist of the method: as §1

Records with an inconclusive call do not appear. Calls of active or inactive are those of the source. Unless noted, the call rests on the fitted dose curve; in most records, active means well fitted curve in the direction sought with a large enough effect; inconclusive means small, poorly fitted or top-dose-only effect, or another doubt; inactive means no such curve, though single readings can be large; an effect the other way counts as inactive or inconclusive.

Sequence of Guanine nucleotide-binding protein G(i) subunit alpha-1 (Homo sapiens) (P63096 whole entry, looked up): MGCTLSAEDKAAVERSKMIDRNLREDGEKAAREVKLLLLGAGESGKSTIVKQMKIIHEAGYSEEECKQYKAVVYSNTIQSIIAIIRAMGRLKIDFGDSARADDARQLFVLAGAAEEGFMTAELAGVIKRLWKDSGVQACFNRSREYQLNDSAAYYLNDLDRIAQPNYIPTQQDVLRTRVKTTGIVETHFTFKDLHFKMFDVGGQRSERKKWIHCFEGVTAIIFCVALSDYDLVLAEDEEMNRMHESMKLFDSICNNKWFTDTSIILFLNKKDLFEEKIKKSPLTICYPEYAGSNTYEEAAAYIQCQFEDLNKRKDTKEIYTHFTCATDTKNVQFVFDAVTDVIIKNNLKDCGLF
Sequence of Pyruvate kinase PKM (Homo sapiens) (P14618 whole entry, looked up): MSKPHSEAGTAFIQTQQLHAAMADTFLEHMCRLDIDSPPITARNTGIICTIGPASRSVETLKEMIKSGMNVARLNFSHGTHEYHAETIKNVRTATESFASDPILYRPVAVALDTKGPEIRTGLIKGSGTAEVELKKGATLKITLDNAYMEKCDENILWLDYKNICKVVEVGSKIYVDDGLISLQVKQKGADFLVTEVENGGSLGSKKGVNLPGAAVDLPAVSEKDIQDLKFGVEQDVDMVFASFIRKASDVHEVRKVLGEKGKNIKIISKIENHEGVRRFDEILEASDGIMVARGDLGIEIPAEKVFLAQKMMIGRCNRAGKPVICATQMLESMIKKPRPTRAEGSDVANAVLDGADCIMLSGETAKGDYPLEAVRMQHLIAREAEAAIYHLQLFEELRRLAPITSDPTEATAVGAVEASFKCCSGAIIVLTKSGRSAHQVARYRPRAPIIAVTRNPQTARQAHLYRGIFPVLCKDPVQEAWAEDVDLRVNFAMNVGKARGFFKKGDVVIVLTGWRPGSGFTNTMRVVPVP

Regarding `CN1Cc2c(N)cccc2[C@H](c2ccccc2)C1`, the compound was classed as inactive in assay [1].
Consider `CC(=O)OCC1=C(C(=O)O)N2C(=O)[C@@H](NC(=O)Cc3cccs3)[C@@H]2SC1`, for which the Potency result in [2] was “inactive”. Further, in assay [1], the result was inactive.
Regarding `C[C@@H]1c2cccc(O)c2C(O)=C2C(=O)[C@@]3(O)C(O)=C(C(N)=O)C(=O)[C@@H](N(C)C)[C@@H]3[C@@H](O)[C@@H]21`, the Potency entry (in [2]; in [3]; with CP191; in the assay with CP201; in the assay on CP247; with CP250) was “inactive” each time. For the same compound, the Potency result in the assay on CP262, in the assay on CP329, in the assay with JCK, in the assay on N140, in the assay with PC15 and in the assay with PC49 was “inactive” each time. The result in [1] was inactive. Also, the Potency with Dd2 was 3.98 µM (active).
As to `C[C@@](N)(Cc1ccc(O)c(O)c1)C(=O)O`, in assay [2], the Potency entry was “inactive”. In addition, the compound was called inactive in assay [1].
As for `C[C@H](NCCc1ccc(O)cc1)[C@@H](O)c1ccc(O)cc1`, the Potency result (in assay [2]; in assay [3]; in the assay on ATS189; with CP185; with CP191; with CP201) was “inactive” throughout. The Potency entry in the assay with CP247, with CP250, in the assay with CP256, in the assay with CP262, in the assay on CP325 and in the assay on CP329 was “inactive” in each case. For the same compound, the Potency result in the assay on Dd2, in the assay on JCK, in the assay on N140, in the assay with PC15, with PC49 and with SC27B was “inactive” throughout. In addition, in the assay on TAB113, the Potency entry is “inactive”. Further, the compound was called inactive in [1].
Regarding `C=CCc1ccccc1OC[C@H](O)CNC(C)C`, the Potency result in assay [2] is “inactive”. The compound was classed as inactive in [1].
For `CN1C(=O)CC[C@@H]1c1cccnc1`, in assay [2], the Potency result was “inactive”. Also, the call in assay [1] was inactive.
As for `Cc1cccc(C)c1OC[C@H](C)N`, in [2], the Potency entry is “inactive”. The outcome in [1] was inactive.
In the case of `O=C(c1ccccc1)c1ccc2n1CC[C@H]2C(=O)O`, the Potency result (in [2]; in assay [3]; with ATS189; with CP185; in the assay on CP191; in the assay with CP201) was “inactive” in each case. For the same compound, the Potency entry in the assay with CP247, in the assay on CP250, with CP256, in the assay on CP262, in the assay with CP325 and in the assay on CP329 was “inactive” throughout. Also, the Potency entry with Dd2, in the assay with JCK, in the assay with N140, in the assay on PC15, in the assay with PC49 and in the assay on SC27B was “inactive” each time. Moreover, the Potency entry in the assay with TAB113 was “inactive”. Moreover, in assay [1], the compound was called inactive.
As to `O[C@@](CCN1CCCCC1)(c1ccccc1)C1CCCCC1`, in assay [2], the Potency result is “inactive”. For the same compound, in assay [1], the result was inactive.
With `CN(C)[C@@H]1C(=O)C(C(N)=O)=C(O)[C@]2(O)C(=O)C3=C(O)c4c(O)ccc(Cl)c4[C@H](O)[C@H]3C[C@@H]12`, the Potency result (in assay [2]; in assay [3]; with ATS189; with CP185; in the assay with CP191; in the assay on CP201) was “inactive” throughout. The Potency entry with CP247, with CP250, in the assay with CP256, in the assay on CP262, with CP325 and in the assay with CP329 was “inactive” each time. In addition, the Potency result in the assay on JCK, in the assay on N140, in the assay on PC15, in the assay with PC49, with SC27B and in the assay with TAB113 was “inactive” throughout. Also, the outcome in assay [1] was inactive. For the same compound, in the assay with Dd2, the Potency was 3.16 µM (active).
Turning to `O=C(C1CCCCC1)N1CC(=O)N2CCc3ccccc3[C@@H]2C1`, the Potency entry in [3] was “inactive”.
With `CCn1cc(C(=O)O)c(=O)c2cc(F)c(N3CCN[C@@H](C)C3)c(F)c21`, the Potency entry (in [2]; in assay [3]; in the assay on ATS189; in the assay on CP185; in the assay on CP191; with CP201) was “inactive” each time. Moreover, the Potency result with CP247, in the assay on CP250, in the assay with CP256, with CP262, in the assay on CP329 and in the assay with Dd2 was “inactive” in each case. The Potency result with N140, with PC15, in the assay on PC49 and in the assay on SC27B was “inactive” throughout. Besides, in assay [1], the result was inactive.

The values above are taken from PubChem BioAssay (NCATS).
